Reference: PubChem BioAssay (NCATS)
“And” between values parts separate entries of the source, which are not always exact repeats. Equal values may be shown once. Records with an inconclusive call do not appear. The source made the active and inactive calls. Unless noted, calls come from the whole dose curve; as a rule, active = well fitted curve in the direction sought with a large enough effect; inconclusive = small, poorly fitted or top-dose-only effect, or another doubt; inactive = no such curve, though single readings can be large; an effect the other way counts as inactive or inconclusive.

Experiments:
[1] = AP1 Signaling Pathway (AID 357; active = well fitted curve in either direction with a large enough effect, not every such curve was filed as active;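 note: ME-180 reporter cells stimulated with EGF at its EC50 level; % is set by controls: 0 for no effect and ±100 for the full control effect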); conditions: ME-180 AP-1-bla reporter, EGF-induced, beta-lactamase ratio, 5 h; at 7.69 µM (top of the series) unless noted
How it was run: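 A ratiometric CCF4 readout (405 nm excitation; 460 and 530 nm emission) quantified AP-1-driven beta-lactamase in ME-180 cells after 5 h with compound and EC50 EGF; AC50 values were derived for activators and inhibitors.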

[2] = biological target: Cytochrome P450 1A2 (Homo sapiens) (UniProt P05177); test: p450-cyp1a2 (AID 410; calls by dose curve; note: potency is the fitted concentration of half-maximal effect;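 for activity change, negative = inhibition: -100% = full effect of reference inhibitor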)
How it was run: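 20nM CYP1A2 with 100uM Luciferin-ME (at Km) in 100mM KPO4; compound preincubated 10 min, NADPH regeneration added, 60 min at room temperature. Luciferin quantified by luminescence after detection reagent; normalized to 57 uM furafylline.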

[3] = NFAT Signaling Pathway (AID 444; active = well fitted curve in either direction with a large enough effect, not every such curve was filed as active;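 note: carbachol stimulus at about its EC50 of 1 µM final; % is set by controls: 0 for no effect and ±100 for the full control effect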); conditions: Jurkat NFAT-bla M1, carbachol, beta-lactamase ratio, 5 h; at 7.69 µM (top of the series) unless noted
How it was run: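 Jurkat cells with NFAT-driven β-lactamase reporter and co-expressed M1 receptor, stimulated with carbachol (final 1 uM, ~EC50), compound titration, 5 h at 37 °C. CCF4 loaded 1 h at RT; 460/530 nm ratio gave %activity and AC50.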

[4] = Stat Signaling Pathway (AID 446; active = well fitted curve in either direction with a large enough effect, not every such curve was filed as active;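 note: ME-180 cervical cancer cells given 40 pM IL-6 alongside compound; SIE-controlled beta-lactamase reporter measured as 460/530 nm FRET emission ratio; % is set by controls: 0 for no effect and ±100 for the full control effect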); conditions: ME-180 SIE beta-lactamase reporter, IL-6 stimulated, 5 h
How it was run: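 Reporter line: ME-180 cervical carcinoma, SIE-beta-lactamase. Treatment: compound with 40 pM IL-6, 5 hrs, 37 C, in low-serum OPTI-MEM with 10 mM HEPES pH 7.3. Detection: 460/530 nm fluorescence.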

[5] = biological target: Glucocorticoid receptor (Homo sapiens) (UniProt P04150); test: GR-GFP Redistribution (AID 450;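 active = compounds whose dose series gives a full or clear partial fitted curve of increased nuclear translocation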; note: potency is the fitted concentration of half-maximal effect); conditions: U2OS GR-GFP nuclear translocation, laser cytometry, 2 h
[6] = biological target: Glucocorticoid receptor (Homo sapiens) (UniProt P04150); test: GR-EFC Redistribution (AID 451; calls by dose curve; note: potency is the fitted concentration of half-maximal effect); conditions: CHO-K1 GR-EFC translocation, beta-gal luminescence, 2 h
How it was run: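 CHO-K1 cells expressing nuclear EA and GR-ED fragments of b-gal; compounds titrated up to 46 uM final, 2 h at 37 C. GR nuclear translocation read as complemented b-gal luminescence after 1 h RT detection.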

[7] = biological target: Mitogen-activated protein kinase 10 (Mus musculus) (UniProt Q61831); test: JNK3 AlphaScreen Assay (AID 530; active = well fitted curve in either direction with a large enough effect, not every such curve was filed as active;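 note: kinase came from lysate of stimulated human HepG2 cells; signal reports phosphorylation of biotinylated GST-cJun 1-79 at Ser73 with 10 µM ATP; % is set by controls: 0 for no effect and ±100 for the full control effect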)
How it was run: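 Pre-activated (IL-1β/TNFα) JNK3 in HepG2 lysates phosphorylates biotin-GST-cJun(1-79), 10 uM ATP; anti-phospho-cJun(Ser73) AlphaScreen read at room temperature, pH 7.6 Tris buffer. Compounds pre-incubated 15 min as titrations.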

[8] = biological target: 3',5'-cyclic-AMP phosphodiesterase 4B (Homo sapiens) (UniProt Q07343); test: qHTS Assay for Inhibitors of PDE-IV (AID 607; active = well fitted activation curve with a large enough effect in the main read-out, with a control signal flat, not every such curve was filed as active; note: % of control where 0% means no effect)
How it was run: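 Cell-based read-out of cAMP via a modified cyclic nucleotide-gated channel and membrane potential dye (535/590 nm) in HEK293 cells expressing PDE4 endogenously. Compounds tested up to 22.9 uM final; 100 uM RO 20-1724 reference.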

[9] = qHTS Assay for Lipid Storage Modulators (AID 1519; calls by dose curve); conditions: Drosophila S3 cells, BODIPY lipid droplet/cell ratio, laser cytometry, cells loaded with oleic acid
How it was run: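 Cells seeded at 5,000 per well were treated with compounds over a concentration series and loaded with oleic acid (400 uM, as added). Lipid droplet fluorescence (488 nm excitation, 500-530 nm channel) was read by laser-scanning cytometry and normalized to 20 uM Triacsin C.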

[10] = biological target: ATP-dependent 6-phosphofructokinase (Trypanosoma brucei brucei) (UniProt O15648); test: qHTS Assay to Find Inhibitors of T. brucei phosphofructokinase: hit validation (AID 492961)
How it was run: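 Compounds titrated; %activity normalized to 0x and 1x enzyme controls, curve-fitted. Readout: ADP-Glo luminescence after 45 min room-temperature reaction of 1.25 nM PFK, 0.1 mM ATP, 0.5 mM F6P, pH 8.0.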

[11] = biological target: Ubiquitin carboxyl-terminal hydrolase 1 (Homo sapiens) (UniProt O94782); test: Inhibitors of USP1/UAF1: Pilot qHTS (AID 504865);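 note: rhodamine fluorescence freed from ubiquitin-rhodamine substrate followed over time; top concentration of the series differs between compounds; % is set by controls: 0 for no effect and ±100 for the full control effect; nearly all actives have a fitted effect of over 35% in size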
How it was run: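 Kinetic fluorescence assay: 1nM USP1/UAF1, 15 min compound preincubation, then 150nM Ub-Rho; 480/540 nm.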

[12] = biological target: Luciferin 4-monooxygenase (Photinus pyralis) (UniProt P08659); test: Biochemical firefly luciferase enzyme assay for NPC (AID 624030);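 note: purified P. pyralis luciferase at 10 nM with luciferin and ATP substrate; 0% = DMSO and -100% = full luciferase inhibition by PTC124 control; nearly all actives have a fitted effect of over 70% in size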
How it was run: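 Purified P. pyralis luciferase at 10 nM in 50 mM Tris Acetate (final), luminescence read within 5 minutes of enzyme addition to compounds. Activity normalised to PTC124 versus DMSO; concentration-response curves classed by r2, magnitude and activity.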

[13] = qHTS profiling for inhibitors of Plasmodium falciparum proliferation (AID 504749);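 note: 0% = DMSO vehicle and full inhibition = artemisinin control; nearly all actives have a fitted effect of over 60% in size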; conditions: P. falciparum in erythrocytes, SYBR Green DNA, 72 h
How it was run: (§1)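 P. falciparum-infected erythrocytes (0.3% parasitemia, 2.5% hematocrit) incubated with compound 72 h at 37 C, 5% CO2. Parasite DNA detected by SYBR Green after lysis, overnight at room temperature; normalised to 0.29 uM artemisinin and DMSO.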

[14] = tested on: CP238; test: as above; conditions: P. falciparum in erythrocytes, SYBR Green DNA, 72 h; series mostly up to 12.8 µM
How it was run: as §1

[15] = tested on: CP262; test: as above; conditions: P. falciparum in erythrocytes, SYBR Green DNA, 72 h; series mostly up to 12.8 µM
How it was run: as §1

[16] = tested on: CP325; test: as above; conditions: P. falciparum in erythrocytes, SYBR Green DNA, 72 h; series mostly up to 12.8 µM
How it was run: as §1

[17] = tested on: ECU; test: as above; conditions: P. falciparum in erythrocytes, SYBR Green DNA, 72 h; series mostly up to 12.8 µM
How it was run: as §1

[18] = tested on: FAB9; test: as above; conditions: P. falciparum in erythrocytes, SYBR Green DNA, 72 h; series mostly up to 12.8 µM
How it was run: as §1

[19] = tested on: HB3; test: as above; conditions: P. falciparum in erythrocytes, SYBR Green DNA, 72 h; series mostly up to 12.8 µM
How it was run: as §1

[20] = tested on: JCK; test: as above; conditions: P. falciparum in erythrocytes, SYBR Green DNA, 72 h; series mostly up to 12.8 µM
How it was run: as §1

[21] = at 7.69 µM (top of the series) unless noted
[22] = measured here: cell count channel max response
[23] = measured here: lipid channel max response
[24] = at 12.8 µM (top of the series), parasite line A
[25] = at 12.8 µM (top of the series), parasite line B

Sequence of 3',5'-cyclic-AMP phosphodiesterase 4B (Homo sapiens) (Q07343 whole entry, looked up): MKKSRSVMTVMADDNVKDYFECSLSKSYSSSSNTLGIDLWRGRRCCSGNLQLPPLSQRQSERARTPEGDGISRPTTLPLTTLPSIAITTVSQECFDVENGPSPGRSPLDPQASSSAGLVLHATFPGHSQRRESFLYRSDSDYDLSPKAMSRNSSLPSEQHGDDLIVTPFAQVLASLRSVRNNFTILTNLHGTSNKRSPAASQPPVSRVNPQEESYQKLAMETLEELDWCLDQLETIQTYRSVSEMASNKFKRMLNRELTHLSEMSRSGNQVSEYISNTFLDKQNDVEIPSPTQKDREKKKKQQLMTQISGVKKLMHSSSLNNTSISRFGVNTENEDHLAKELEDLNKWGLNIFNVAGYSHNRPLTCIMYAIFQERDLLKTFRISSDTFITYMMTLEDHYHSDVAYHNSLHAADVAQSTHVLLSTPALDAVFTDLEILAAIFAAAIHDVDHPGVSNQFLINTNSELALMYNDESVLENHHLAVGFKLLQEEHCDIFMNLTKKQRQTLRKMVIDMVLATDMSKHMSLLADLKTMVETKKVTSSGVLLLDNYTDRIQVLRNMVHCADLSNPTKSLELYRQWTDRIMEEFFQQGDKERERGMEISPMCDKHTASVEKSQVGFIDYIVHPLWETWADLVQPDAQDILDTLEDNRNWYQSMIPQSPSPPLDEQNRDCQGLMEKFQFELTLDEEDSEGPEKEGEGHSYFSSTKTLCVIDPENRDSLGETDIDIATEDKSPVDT
Sequence of Ubiquitin carboxyl-terminal hydrolase 1 (Homo sapiens) (O94782 whole entry, looked up): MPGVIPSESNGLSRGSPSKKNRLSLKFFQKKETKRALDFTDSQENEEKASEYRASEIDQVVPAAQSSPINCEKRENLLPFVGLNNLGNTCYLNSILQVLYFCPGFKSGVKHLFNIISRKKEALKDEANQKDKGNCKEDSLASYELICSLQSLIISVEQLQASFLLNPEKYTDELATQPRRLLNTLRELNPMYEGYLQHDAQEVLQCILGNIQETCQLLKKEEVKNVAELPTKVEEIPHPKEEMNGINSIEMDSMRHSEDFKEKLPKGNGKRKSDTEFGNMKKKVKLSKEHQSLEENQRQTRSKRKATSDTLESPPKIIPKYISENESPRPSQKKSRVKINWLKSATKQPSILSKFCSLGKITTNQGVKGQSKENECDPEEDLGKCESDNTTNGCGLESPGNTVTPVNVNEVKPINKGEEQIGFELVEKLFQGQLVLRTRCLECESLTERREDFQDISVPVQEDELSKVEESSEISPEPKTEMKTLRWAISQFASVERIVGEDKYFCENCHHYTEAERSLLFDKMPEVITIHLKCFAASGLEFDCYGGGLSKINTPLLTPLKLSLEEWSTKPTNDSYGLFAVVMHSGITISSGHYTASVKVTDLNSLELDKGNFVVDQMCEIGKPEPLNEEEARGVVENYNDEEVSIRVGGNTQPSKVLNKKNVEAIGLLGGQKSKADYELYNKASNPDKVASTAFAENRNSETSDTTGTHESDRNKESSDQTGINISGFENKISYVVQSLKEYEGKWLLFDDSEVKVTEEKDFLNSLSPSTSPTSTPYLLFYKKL
Sequence of Luciferin 4-monooxygenase (Photinus pyralis) (P08659 whole entry, looked up): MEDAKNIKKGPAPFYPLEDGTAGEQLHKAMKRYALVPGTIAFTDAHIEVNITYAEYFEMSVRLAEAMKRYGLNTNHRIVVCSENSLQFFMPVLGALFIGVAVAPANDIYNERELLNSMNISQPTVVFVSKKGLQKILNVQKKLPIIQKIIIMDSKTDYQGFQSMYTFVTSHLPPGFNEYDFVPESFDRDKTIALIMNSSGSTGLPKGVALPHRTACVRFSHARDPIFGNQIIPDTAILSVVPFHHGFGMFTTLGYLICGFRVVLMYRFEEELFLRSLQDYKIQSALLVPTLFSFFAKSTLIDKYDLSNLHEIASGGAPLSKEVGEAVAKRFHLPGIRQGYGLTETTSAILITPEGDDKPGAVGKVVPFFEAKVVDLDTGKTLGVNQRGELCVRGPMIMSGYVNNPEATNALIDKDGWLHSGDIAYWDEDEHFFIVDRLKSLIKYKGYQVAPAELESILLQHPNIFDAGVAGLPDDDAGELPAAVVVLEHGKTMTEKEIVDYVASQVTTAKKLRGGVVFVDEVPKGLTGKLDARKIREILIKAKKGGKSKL
Sequence of Cytochrome P450 1A2 (Homo sapiens) (P05177 whole entry, looked up): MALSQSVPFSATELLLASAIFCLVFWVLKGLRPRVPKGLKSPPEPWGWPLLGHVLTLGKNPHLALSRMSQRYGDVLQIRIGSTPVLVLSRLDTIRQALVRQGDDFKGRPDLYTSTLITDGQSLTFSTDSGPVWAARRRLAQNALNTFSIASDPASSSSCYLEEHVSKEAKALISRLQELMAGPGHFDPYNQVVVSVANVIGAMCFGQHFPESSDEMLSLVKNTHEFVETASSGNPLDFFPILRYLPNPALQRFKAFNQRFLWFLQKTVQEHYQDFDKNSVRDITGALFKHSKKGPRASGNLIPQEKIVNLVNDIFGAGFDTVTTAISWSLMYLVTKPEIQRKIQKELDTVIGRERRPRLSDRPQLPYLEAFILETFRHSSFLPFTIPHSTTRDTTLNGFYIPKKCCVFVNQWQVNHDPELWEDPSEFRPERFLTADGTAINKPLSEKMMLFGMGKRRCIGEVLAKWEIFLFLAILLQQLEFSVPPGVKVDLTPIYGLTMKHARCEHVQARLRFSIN
Sequence of Glucocorticoid receptor (Homo sapiens) (P04150 whole entry, looked up, the tested form may be a part): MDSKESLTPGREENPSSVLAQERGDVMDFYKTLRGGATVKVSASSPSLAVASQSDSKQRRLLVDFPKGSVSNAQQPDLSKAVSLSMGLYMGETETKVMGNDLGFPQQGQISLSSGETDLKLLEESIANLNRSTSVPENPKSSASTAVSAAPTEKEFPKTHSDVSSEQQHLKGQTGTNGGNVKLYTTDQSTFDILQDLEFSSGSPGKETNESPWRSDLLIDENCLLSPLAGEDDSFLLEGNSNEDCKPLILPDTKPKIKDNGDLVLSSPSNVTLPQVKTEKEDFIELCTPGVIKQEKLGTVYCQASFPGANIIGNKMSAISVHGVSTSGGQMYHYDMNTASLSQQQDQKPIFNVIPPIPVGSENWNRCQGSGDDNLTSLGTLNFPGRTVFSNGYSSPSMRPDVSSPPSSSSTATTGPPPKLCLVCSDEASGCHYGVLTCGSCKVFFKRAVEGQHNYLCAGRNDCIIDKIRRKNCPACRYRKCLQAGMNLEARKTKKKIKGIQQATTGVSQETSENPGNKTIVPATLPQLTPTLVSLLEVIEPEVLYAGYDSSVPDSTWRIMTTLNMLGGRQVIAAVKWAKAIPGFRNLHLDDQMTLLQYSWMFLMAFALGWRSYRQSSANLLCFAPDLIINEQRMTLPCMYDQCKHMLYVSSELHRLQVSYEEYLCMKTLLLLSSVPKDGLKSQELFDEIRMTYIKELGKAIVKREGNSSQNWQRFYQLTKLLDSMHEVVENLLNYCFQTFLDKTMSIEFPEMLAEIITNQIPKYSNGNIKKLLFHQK
Sequence of ATP-dependent 6-phosphofructokinase (Trypanosoma brucei brucei) (O15648 whole entry, looked up): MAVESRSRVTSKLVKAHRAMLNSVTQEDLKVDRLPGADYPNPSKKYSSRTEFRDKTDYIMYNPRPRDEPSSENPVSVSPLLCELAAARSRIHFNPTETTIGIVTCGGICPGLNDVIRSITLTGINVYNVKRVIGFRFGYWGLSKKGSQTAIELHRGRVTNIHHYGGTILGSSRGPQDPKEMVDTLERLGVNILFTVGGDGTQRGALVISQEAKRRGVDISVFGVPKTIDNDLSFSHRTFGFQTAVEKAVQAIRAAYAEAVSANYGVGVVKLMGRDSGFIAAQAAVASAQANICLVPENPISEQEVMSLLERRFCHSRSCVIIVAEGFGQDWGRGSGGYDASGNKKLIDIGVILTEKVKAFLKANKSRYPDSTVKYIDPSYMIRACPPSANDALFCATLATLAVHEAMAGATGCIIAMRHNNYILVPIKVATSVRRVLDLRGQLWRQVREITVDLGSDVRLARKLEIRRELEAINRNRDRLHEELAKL

O=C(O)/C=C\c1ccc(Cn2ccnc2)cc1
inactive: activity change, negative = inhibition [1] -4.02% [at 17.2 µM] | activity change, negative = inhibition [3] -0.213% [at 17.2 µM] | activity, negative = inhibition [4, 21] 6.45% [at 17.2 µM] | Potency [5] > 20.6 µM | Potency [6] > 20.6 µM | Potency [7] | Potency [8] | activity change, negative = inhibition ([9]; at 25.7 µM (top of the series)) 0.716% | outcome [10] | Potency [11] | outcome [12] | activity, negative = inhibition [13, 24] 2.69% | activity, negative = inhibition [13, 25] -5.94% | Potency [14] | Potency [15] | Potency [16] | Potency [17] | Potency [18] | Potency [19] | Potency [20]
active: Potency [2] 12.6 µM
-3.7%: max response [9, 23]
-6.14%: max response [9, 22]

CCCN[C@@H](C)C(=O)Nc1c(C)csc1C(=O)OC
-6.57%: max response [9, 22]
inactive: activity change, negative = inhibition [1] 8.34% [at 17.2 µM] | activity change, negative = inhibition [3] -13.1% [at 17.2 µM] | activity, negative = inhibition [4, 21] -0.411% [at 17.2 µM] | Potency [5] > 20.6 µM | Potency [6] > 20.6 µM | Potency [7] | Potency [8] | activity change, negative = inhibition ([9]; at 25.7 µM (top of the series)) -2.12% | outcome [10] | outcome [12] | activity, negative = inhibition [13, 24] 6.61% | activity, negative = inhibition [13, 25] 16.5% | Potency [14] | Potency [15] | Potency [16] | Potency [17] | Potency [18] | Potency [19] | Potency [20]
active: Potency [2] 12.6 µM
-14.2%: max response [9, 23]

NS(=O)(=O)c1cc([C@@]2(O)NC(=O)c3ccccc32)ccc1Cl
-14.5%: max response [9, 23]
-12.6%: max response [9, 22]
inactive: activity change, negative = inhibition [1] -7.43% [at 17.2 µM] | Potency [2] | activity change, negative = inhibition [3] -15.2% [at 17.2 µM] | activity, negative = inhibition [4, 21] 1.16% [at 17.2 µM] | Potency [5] > 20.6 µM | Potency [6] > 20.6 µM | Potency [7] | Potency [8] | activity change, negative = inhibition ([9]; at 25.7 µM (top of the series)) -1.2% | outcome [10] | Potency [11] | outcome [12] | activity, negative = inhibition [13, 24] -2.59% | activity, negative = inhibition [13, 25] 2.66% | Potency [14] | Potency [15] | Potency [16] | Potency [17] | Potency [18] | Potency [19] | Potency [20]

Cc1ccccc1[C@@H](OCCN(C)C)c1ccccc1
1.49%: max response [9, 23]
inactive: activity change, negative = inhibition [1] 26.9% [at 17.2 µM] | Potency [2] | activity, negative = inhibition ([4]; at 17.2 µM (top of the series)) 5.39% | activity, negative = inhibition ([4]; at 38 µM (top of the series)) 20.8% | Potency [5] > 46 µM and > 20.6 µM | Potency [6] > 46 µM and > 20.6 µM | Potency [7] | Potency [8] | activity change, negative = inhibition ([9]; at 25.7 µM (top of the series)) -1.18%
0.329%: max response [9, 22]

CC1(C)Oc2ccc(C#N)cc2[C@H](N2CCCC2=O)[C@H]1O
6.51% and -0.942%: max response [9, 23]
inactive: Potency [5] > 46 µM | Potency [6] > 46 µM | Potency [7] | Potency [8] | activity change, negative = inhibition ([9]; at 57.5 µM (top of the series)) 0.0468% and 5.32% | outcome [10] | Potency [11] | outcome [12] | activity, negative = inhibition ([13]; at 28.7 µM (top of the series), parasite line A) 10.2% | activity, negative = inhibition ([13]; at 28.7 µM (top of the series), parasite line B) 9.46% | Potency [14] | Potency [15] | Potency [16] | Potency [17] | Potency [18] | Potency [19] | Potency [20]
active: Potency [2] 10 µM
5.79% and -0.997%: max response [9, 22]
